High-throughput results: PubChem, National Center for Advancing Translational Sciences (NCATS)
A selection: hits, their analogues and other compounds. The true share with any hit is near 3.4%.
GLS inh = blocks human kidney-isoform glutaminase activity | O94925 | GLS enzymatic activity, qHTS titration | Potency, µM (doses to about 45.5 µM), actives largely listed as inhibitors | 410,000 compounds, 0.21% hits
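Assay buffer: 45 mM KH2PO4 pH 8.2, 0.02% Tween-20. hKGA acts on L-glutamine (1 mM solution added); product glutamate is reported by an oxidase/peroxidase Amplex Red coupling, with fluorescence taken at baseline and 30 min.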
PKM2 activator = PKM2 (human) enzyme activation; P14618; purified PKM2, Kinase-Glo ATP luminescence, activation; response scale: 0% is enzyme alone, no compound; Potency, µM (doses to about 57.5 µM), actives largely listed as activators; 260,000 compounds, 0.34% hits; AID 1631; note: nearly all actives have a fitted effect of over 55% in size
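hPK-M2, >95% pure; 0.1 mM ADP / 0.5 mM PEP final; imidazole pH7.2 buffer w/ 7 mM MgCl2, 50 mM KCl; 1 h RT; Kinase-Glo lum. Intermediate enzyme activity for dual inhibitor/activator qHTS.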
GCN5L2 inh = GCN5L2 (KAT2A) acetyltransferase inhibition; Q92830; GCN5L2 HAT assay, ThioGlo1 CoA-SH fluorescence; 390,000 compounds, 0.21% hits; AID 504327; Potency, µM (doses to about 58.9 µM), usual class: inhibitors
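Enzyme at 20nM final was mixed with library compounds for 15 min at room temperature. Peptide H3(1-25) at 75uM, acetyl-CoA at 70uM and ThioGlo1 at 50uM were then added. Plates were read immediately and after 20 min (Ex340nm/Em540nm).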
VDR inh = vitamin D3 receptor (human) inhibition. P11473. VDR-SRC2-3 peptide fluorescence polarization, 2 h. Potency, µM, most hits filed as inhibitors. 400,000 compounds, 0.93% hits
Target sequence (P11473 whole entry, looked up): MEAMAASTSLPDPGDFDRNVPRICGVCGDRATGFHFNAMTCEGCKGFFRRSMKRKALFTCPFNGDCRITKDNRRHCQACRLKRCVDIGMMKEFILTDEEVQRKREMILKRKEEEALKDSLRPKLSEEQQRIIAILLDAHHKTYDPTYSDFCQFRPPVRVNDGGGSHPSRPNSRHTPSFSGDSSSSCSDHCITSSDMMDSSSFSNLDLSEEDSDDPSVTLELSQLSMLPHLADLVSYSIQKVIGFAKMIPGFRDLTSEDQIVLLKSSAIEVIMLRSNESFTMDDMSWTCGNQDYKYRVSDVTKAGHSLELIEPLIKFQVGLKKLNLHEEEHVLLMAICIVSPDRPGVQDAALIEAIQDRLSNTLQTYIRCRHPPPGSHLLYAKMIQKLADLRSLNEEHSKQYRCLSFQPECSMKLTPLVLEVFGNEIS
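The screen uses fluorescence polarization to detect compounds that interfere with recruitment of the SRC2-3 coactivator peptide to VDR; plates are read after 2 h at room temperature.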
Mito fusion yeast = inhibitors of mitochondrial division or activators of mitochondrial fusion | S. cerevisiae fusion-defective mutant growth rescue, CellTiterGlo 48 h | Potency, µM (titrated, usually from 46.1 µM), actives largely listed as activators | 320,000 compounds, 0.23% hits | AID 485298; note: nearly all actives have a fitted effect of over 45% in size
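Growth-rescue viability read-out: after 48 h at the non-permissive 37C in glycerol/ethanol YPEG, yeast mitochondrial fusion mutants are measured by CellTiterGlo luminescence; compounds (23 nl pinned per well) restoring growth score as division inhibitors or fusion activators.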
PLK1 PBD inh = inhibitors of human PLK1 polo-box domain binding; P53350; Plk1 PBD binding of FITC phosphopeptide, fluorescence polarization; Potency, µM, usual class: inhibitors; 360,000 compounds, 2.8% hits; AID 720504; note: series mostly up to about 57 µM; nearly all actives have a fitted effect of over 65% in size
Of the large screens only hits and unclear results are named; the others gave an inactive call; ! = not confirmed by another sample. Calls come from the whole dose curve; as a rule, active = well fitted curve in the direction sought with a large enough effect; inconclusive = small, poorly fitted or top-dose-only effect, or another doubt; inactive = no such curve, though single readings can be large; an effect the other way counts as inactive or inconclusive.

COc1ccc(NC(=O)c2ccco2)cc1NC(=O)c1cccc(C)c1OC	VDR inh inconclusive (no result: PKM2 activator, Mito fusion yeast, PLK1 PBD inh)
Cc1ccccc1C(=O)NC(=S)Nc1sc2c(c1C#N)CCC(C)C2 (stereo not drawn)	PLK1 PBD inh 18.9µM
COc1cc(OC)c(C#N)c(S(=O)(=O)Cc2ccccc2)c1	none
COc1ccc(C(=O)CCC(=O)Nc2cc(C)ccc2C)cc1	none (no result: PKM2 activator, Mito fusion yeast, PLK1 PBD inh)
COc1ccc(-c2cc(C(=O)Nc3cc(C)nn3-c3ccccc3)no2)cc1OC	PLK1 PBD inh 37.7µM
CCOC1=C2CN(S(=O)(=O)c3ccc(C)cc3)C(c3ccc(CC)cc3)CC2N(S(=O)(=O)c2ccc(C)cc2)C(c2ccc(CC)cc2)C1 (stereo not drawn)	none (no result: GLS inh, PKM2 activator, GCN5L2 inh, VDR inh, Mito fusion yeast)
CC1=CC(C)(C)N(C(=O)CSc2nnc(N)s2)c2c(C)cc(C)cc21	GCN5L2 inh 4µM
CC(=O)N1[C@@H]2CC3C4CC=C5C[C@@H](O)CC[C@]5(C)C4CC[C@]3(C)[C@@]21C(C)=O (stereo partly drawn)	Mito fusion yeast 22µM
Cc1nc(-c2ccc(F)cc2)sc1CCNC(=O)c1cccs1	none (no result: PKM2 activator, Mito fusion yeast, PLK1 PBD inh)
Cc1cccc(NC(=S)NNC(=S)NCc2ccccc2)c1	VDR inh 89µM
COc1cc(/C=N/NC(=O)c2cccc3ccccc23)cc(OC)c1O	none
CC1(C(=O)NCc2ccc3c(c2)OCO3)CCN1C(=O)CC1CCCC1 (stereo not drawn)	none (no result: PKM2 activator, GCN5L2 inh, VDR inh, Mito fusion yeast)
Cc1ccccc1Oc1nc2c(C)cccn2c(=O)c1/C=C(\C#N)C(=O)Nc1c(C)n(C)n(-c2ccccc2)c1=O	VDR inh 50µM
COc1ccc(C(=O)N/N=C/c2sc3ccccc3c2O)cc1	GLS inh 16µM
O=C(NCc1ccco1)c1cnn2c1NC(c1ccc(Br)cc1)CC2C(F)(F)F (stereo not drawn)	GLS inh inconclusive, VDR inh inconclusive, Mito fusion yeast inconclusive, PLK1 PBD inh 3µM
CCOC1Cc2ccccc2N(C(N)=O)c2ccccc21 (stereo not drawn)	none
O=S(OCCN1CCOCC1)C(c1ccccc1)c1ccccc1 (stereo not drawn)	none (no result: PKM2 activator, GCN5L2 inh, Mito fusion yeast)
Cc1ccc(CNCc2cn[nH]c2-c2ccc(C)cc2)cc1	none (no result: GLS inh, PKM2 activator, GCN5L2 inh, Mito fusion yeast, PLK1 PBD inh)
COc1cc(OC)c2c(c1)OC1Cc3cc(OC)c(OC)cc3C2O1 (stereo not drawn)	none (no result: GLS inh, GCN5L2 inh, VDR inh, Mito fusion yeast, PLK1 PBD inh)
O=C(CN(c1ccc2c(c1)OCCO2)S(=O)(=O)c1ccccc1)N1CCN(Cc2ccccc2)CC1	none
CC(C)C(=O)Nc1ccc2nc(SCC(=O)N3CCc4ccccc43)sc2c1	none (no result: PKM2 activator, Mito fusion yeast, PLK1 PBD inh)
O=C(/C=C/c1ccccc1)N1CCOCC1	none (no result: PKM2 activator)
CCCCN1C(C)=CC(=C2C(=O)c3ccccc3C2=O)C=C1C	none
NC(=O)N1c2ccccc2CC(=O)c2ccccc21	VDR inh 50.1µM!
CCOc1cc(C=NNC(=O)N(c2ccccc2)c2ccccc2)ccc1O	none (no result: PKM2 activator, GCN5L2 inh, VDR inh, Mito fusion yeast)
Cc1c(N)ccc(-n2nc3ccccc3n2)c1C	none (no result: PKM2 activator, GCN5L2 inh, Mito fusion yeast)
CCOc1cc(/C=N/NC(=O)c2ccc(=O)n(C)c2)ccc1O	GLS inh 7.9µM
CCCOc1ccc(N2C(=O)CC(N(O)c3ccccc3)C2=O)cc1 (stereo not drawn)	none
O=C(O)c1cccc(N2C(=O)C3C4C=CC(C4=C(c4ccccc4)c4ccccc4)C3C2=O)c1 (stereo not drawn)	PLK1 PBD inh 29.9µM
O=C(C1CCN(S(=O)(=O)c2ccccc2F)CC1)N1CCc2ccccc2C1	none
COCCN1C(=O)c2ccccc2C1c1nnnn1Cc1ccccc1 (stereo not drawn)	none (no result: PKM2 activator, GCN5L2 inh, VDR inh, Mito fusion yeast)
CCOCCCN(C(=O)c1snc(C(N)=O)c1N)C(C(=O)NCCC(C)C)c1ccc(Cl)cc1 (stereo not drawn)	none
O=C(COC(=O)Cc1ccc(-c2ccccc2)cc1)NCc1ccccc1	VDR inh inconclusive, PLK1 PBD inh 27µM
CCN(CC)C(=S)SCC(=O)c1ccc(Br)cc1	Mito fusion yeast 11µM
O=[N+]([O-])c1ccc(Oc2ccc(C(F)(F)F)cn2)cc1	none
